# Reference: PubChem BioAssay (NCI)
# Compounds without any hit were thinned out: in the full panel of roughly 83,000, 20% have a hit.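 48-hour exposure, single concentration, 96-well plates; percent growth endpoint where 0 means no net growth. Active: below 10.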 Values without a mark were called inactive. Active and inactive are the calls of the source.
# System: SW-620 colon
# Test: NCI-60 one-dose screen, 48 h (100 = growth as untreated, 0 = no growth, -100 = all killed)
# Settings: 10 µM unless noted
row,Compound,growth
1,COC(=O)c1cc2oc(/C=N\NC(=O)c3cc4oc(C)c(C)c4[nH]3)cc2[nH]1,108%
2,COc1cccc(-c2nc(-c3ccc(N)cc3)co2)c1,113%
3,CC(=O)c1nn(-c2ccccc2)c(=Nc2ccccc2)cc1C,104%
4,COc1cc(/C=C2\CN(S(=O)(=O)c3ccc(C)cc3)C/C(=C\c3cc(CN4CCOCC4)c(O)c(OC)c3)C2=O)cc(CN2CCOCC2)c1O,3.91% (active)
5,CCOc1cc(/C=C/C(=O)C(C(=O)/C=C/c2ccc(OC(=O)CNc3nnc(C)s3)c(OCC)c2)C(=O)CNc2nnc(C)s2)ccc1OC(=O)CNc1nnc(C)s1,-64.8% (active)
6,O=C(N/N=C/c1cccc([N+](=O)[O-])c1)c1ccc(Br)o1,116%
7,O=C(CN1CCN(c2ccc(Cl)cc2)CC1)N1CCN(c2nnc(-c3ccccc3)c(-c3ccccc3)n2)CC1,46.9%
8,O=C1CNc2cc(Cl)ccc2N1,105%
9,Cc1cnc2nc(-c3ccc(N(C)C)cc3)cn2c1,116%
10,CCCCNCCCN(CCCC)CCCNCCCC,101%
11,C/C(=C\CCc1ccoc1)CC/C=C(\C)CCCC1COC(=O)C1 (centres undefined),103%
12,O=C(c1ccccc1)c1ccc(Oc2ccc([N+](=O)[O-])cc2[N+](=O)[O-])cc1,3.07% (active)
13,OCCN1CCN(CCCN2c3ccccc3Sc3ccc(C(F)(F)F)cc32)CC1,-31.2% (active)
14,COP(=O)(OC)C(c1ccc(O)cc1)(c1ccc(O)cc1)c1ccc(O)cc1,97.3%
